Active and inactive are the calls of the source. Rule for the calls: active = hit-call score of the fitted dose curve at least 0.9, where 1 is the maximum; inactive = score below 0.9.
How the values were obtained:
Settings in all cases: mRNA level, 48 h; actives raise or lower the signal
[1] = read-out: adenosine kinase (ADK) gene, ADK (gene 132); assay: LTEA_HepaRG_ADK: Life Technologies and Expression Analysis (LTEA) Assay for adenosine kinase (ADK) gene using HepaRG (AID 2283471)
How it was run: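 Differentiated HepaRG cells dosed 48 h in serum-free induction medium, 0.5% DMSO vehicle, eight half-log concentrations from 100 uM, in duplicate. ADK mRNA by TaqMan qRT-PCR normalised to ACTB, GAPDH, POLR2A; bidirectional fit versus DMSO.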

[2] = read-out: BCL2L11 (gene 10018); assay: LTEA_HepaRG_BCL2L11: Life Technologies and Expression Analysis (LTEA) Assay for Bcl-2 (BCL2L11) gene using HepaRG (AID 2283473)
How it was run: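 Human hepatic HepaRG cultures are treated 48 h with test chemicals (maximum 100 uM, 0.5% DMSO vehicle). Expression of BCL2L11 is measured by qRT-PCR against ACTB, GAPDH and POLR2A, with activity in either direction scored relative to vehicle.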

[3] = read-out: Apolipoprotein A-V (APOA5) gene, APOA5 (gene 116519); assay: LTEA_HepaRG_APOA5: Life Technologies and Expression Analysis (LTEA) Assay for Apolipoprotein A-V (APOA5) gene using HepaRG (AID 2283474)
How it was run: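 Concentration-response of APOA5 expression in HepaRG: eight half-log doses to 100 uM, 48 h, qRT-PCR normalized to ACTB/GAPDH/POLR2A, bidirectional fitting with 0.5% DMSO as baseline.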

[4] = read-out: Apoptosis regulator Bcl-2 (Homo sapiens) (UniProt P10415); assay: LTEA_HepaRG_BCL2: Life Technologies and Expression Analysis (LTEA) Assay for Bcl-2 gene using HepaRG (AID 2283475)
How it was run: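 Differentiated human HepaRG cells in serum-free induction medium exposed 48 h, in duplicate, to 8-point half-log series from 100 uM in 0.5% DMSO. BCL2 mRNA by qRT-PCR (TaqMan/Fluidigm), normalized to ACTB, GAPDH, POLR2A; bidirectional fit against DMSO.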

[5] = read-out: Bcl-2 (BID) gene, BID (gene 637); assay: LTEA_HepaRG_BID: Life Technologies and Expression Analysis (LTEA) Assay for Bcl-2 (BID) gene using HepaRG (AID 2283476)
How it was run: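 Gene expression by qRT-PCR in HepaRG cells after 48 h exposure, duplicate wells, eight half-log concentrations topping at 100 uM in 0.5% DMSO. Normalized to ACTB, GAPDH, POLR2A; bidirectional fitting relative to DMSO.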

[6] = read-out: Caspase-3 (Homo sapiens) (UniProt P42574); assay: LTEA_HepaRG_CASP3: Life Technologies and Expression Analysis (LTEA) Assay for cysteine-aspartic acid protease (CASP3) using HepaRG (AID 2283477)
How it was run: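 Transcript-level assay: CASP3 mRNA in human HepaRG after 48 h treatment, eight half-log concentrations from 100 uM in 0.5% DMSO, quantified by qRT-PCR.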

[7] = read-out: Cytochrome P450 (CYP24A1), CYP24A1 (gene 1591); assay: LTEA_HepaRG_CYP24A1: Life Technologies and Expression Analysis (LTEA) Assay for Cytochrome P450 (CYP24A1) using HepaRG (AID 2283478)
How it was run: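 Gene expression of CYP24A1 by TaqMan qRT-PCR in HepaRG after 48 h treatment, highest concentration 100 uM; activity fitted in both directions relative to DMSO vehicle.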

[8] = read-out: Cytochrome P450 (CYP1A2), CYP1A2 (gene 1544); assay: LTEA_HepaRG_CYP1A2: Life Technologies and Expression Analysis (LTEA) Assay for Cytochrome P450 (CYP1A2) using HepaRG (AID 2283479)
How it was run: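 In duplicate wells, HepaRG cultures maintained in 0.5% DMSO were treated 48 h across an 8-point, half-log series topping at 100 uM; phenobarbital (1 mM) served as induction control. Expression was read by qRT-PCR.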

[9] = read-out: cysteine-aspartic acid protease (CASP8), CASP8 (gene 841); assay: LTEA_HepaRG_CASP8: Life Technologies and Expression Analysis (LTEA) Assay for cysteine-aspartic acid protease (CASP8) using HepaRG (AID 2283480)
How it was run: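 HepaRG, 48 h exposure, duplicate wells; 8 conc, half-log from 100 uM, 0.5% DMSO. Serum-free induction medium. CASP8 mRNA by TaqMan qRT-PCR, norm. ACTB/GAPDH/POLR2A; gain/loss fitted vs DMSO.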

[10] = read-out: Cytochrome P450 (CYP2B6), CYP2B6 (gene 1555); assay: LTEA_HepaRG_CYP2B6: Life Technologies and Expression Analysis (LTEA) Assay for Cytochrome P450 (CYP2B6) using HepaRG (AID 2283481)
How it was run: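 Human HepaRG, 48 h dosing, 0.5% DMSO vehicle, top dose 100 uM. CYP2B6 transcript by qRT-PCR, housekeeping-normalized, bidirectional curve fit.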

[11] = read-out: Cytochrome P450 2C19 (Homo sapiens) (UniProt P33261); assay: LTEA_HepaRG_CYP2C19: Life Technologies and Expression Analysis (LTEA) Assay for CYP2C19 using HepaRG (AID 2283482)
How it was run: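 Endpoint: CYP2C19 mRNA change, bidirectional fit vs 0.5% DMSO. Cells: HepaRG, 48 h exposure, eight-point series topping at 100 uM. Quantitation: qRT-PCR normalized to ACTB, GAPDH, POLR2A.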

[12] = read-out: CYP2C8 (gene 1558); assay: LTEA_HepaRG_CYP2C8: Life Technologies and Expression Analysis (LTEA) Assay for CYP2C8 using HepaRG (AID 2283483)
How it was run: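 CYP2C8 mRNA induction or loss, by qRT-PCR normalized to ACTB/GAPDH/POLR2A, is read in HepaRG cells after 48 h treatment. Concentrations run from 100 uM down in half-log dilutions, with 0.5% DMSO as vehicle and baseline.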

[13] = read-out: CYP2C9 (gene 1559); assay: LTEA_HepaRG_CYP2C9: Life Technologies and Expression Analysis (LTEA) Assay for CYP2C9 using HepaRG (AID 2283484)
How it was run: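 Cells plated 48 h, switched to serum-free induction medium, then treated in duplicate for 48 h at eight concentrations (max 100 uM, 0.5% DMSO). RNA then analysed by qRT-PCR for CYP2C9; curves fitted in both directions relative to DMSO.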

[14] = read-out: CYP2E1 (gene 1571); assay: LTEA_HepaRG_CYP2E1: Life Technologies and Expression Analysis (LTEA) Assay for CYP2E1 using HepaRG (AID 2283485)
How it was run: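 HepaRG cells, plated 48 h, then exposed 48 h in serum-free induction medium to eight half-log concentrations from 100 uM in 0.5% DMSO, duplicate. CYP2E1 mRNA by qRT-PCR, normalized to ACTB/GAPDH/POLR2A; bidirectional fit versus DMSO.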

[15] = read-out: CYP4A11 (gene 1579); assay: LTEA_HepaRG_CYP4A11: Life Technologies and Expression Analysis (LTEA) Assay for CYP4A11 using HepaRG (AID 2283486)
How it was run: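 Human hepatic HepaRG cultures receive duplicate 48 h exposures across a concentration-response series topping at 100 uM. Expression changes in CYP4A11 are measured by qRT-PCR relative to DMSO controls.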

[16] = read-out: Cytochrome P450 3A4 (Homo sapiens) (UniProt P08684); assay: LTEA_HepaRG_CYP3A4: Life Technologies and Expression Analysis (LTEA) Assay for CYP3A4 using HepaRG (AID 2283487)
How it was run: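 Differentiated HepaRG cells in serum-free induction medium exposed in duplicate for 48 h to 8 half-log concentrations up to 100 uM in 0.5% DMSO. CYP3A4 mRNA measured by qRT-PCR normalized to ACTB, GAPDH and POLR2A; bidirectional fit versus DMSO.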

[17] = read-out: DNA damage-inducible transcript 3 (DDIT3), DDIT3 (gene 1649); assay: LTEA_HepaRG_DDIT3: Life Technologies and Expression Analysis (LTEA) Assay for DNA damage-inducible transcript 3 (DDIT3) using HepaRG (AID 2283488)
How it was run: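 HepaRG cells, 48 h after plating, exposed 48 h in serum-free induction medium to 8 half-log concentrations up to 100 uM in 0.5% DMSO, in duplicate. DDIT3 mRNA measured by TaqMan qRT-PCR, normalized to ACTB, GAPDH and POLR2A. Fitted bidirectionally against DMSO.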

[18] = read-out: Early growth response protein 1 (EGR1) transcription factor, EGR1 (gene 1958); assay: LTEA_HepaRG_EGR1: Life Technologies and Expression Analysis (LTEA) Assay for Early growth response protein 1 (EGR1) transcription factor using HepaRG (AID 2283490)
How it was run: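 Read-out is EGR1 mRNA level by qRT-PCR, normalized to three housekeeping genes and analysed for gain or loss of signal against 0.5% DMSO. Source cells: human HepaRG, treated 48 h at up to 100 uM in half-log dilutions.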

[19] = read-out: Pro-epidermal growth factor (Homo sapiens) (UniProt P01133); assay: LTEA_HepaRG_EGF: Life Technologies and Expression Analysis (LTEA) Assay for Epidermal growth factor (EGF) using HepaRG (AID 2283489)
How it was run: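 Concentration-response mRNA assay: HepaRG cells dosed 48 h (max 100 uM, 0.5% DMSO), EGF measured by qRT-PCR and normalized to ACTB/GAPDH/POLR2A.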

Measured: AC50

Sequence of Cytochrome P450 3A4 (Homo sapiens) (P08684 whole entry, looked up): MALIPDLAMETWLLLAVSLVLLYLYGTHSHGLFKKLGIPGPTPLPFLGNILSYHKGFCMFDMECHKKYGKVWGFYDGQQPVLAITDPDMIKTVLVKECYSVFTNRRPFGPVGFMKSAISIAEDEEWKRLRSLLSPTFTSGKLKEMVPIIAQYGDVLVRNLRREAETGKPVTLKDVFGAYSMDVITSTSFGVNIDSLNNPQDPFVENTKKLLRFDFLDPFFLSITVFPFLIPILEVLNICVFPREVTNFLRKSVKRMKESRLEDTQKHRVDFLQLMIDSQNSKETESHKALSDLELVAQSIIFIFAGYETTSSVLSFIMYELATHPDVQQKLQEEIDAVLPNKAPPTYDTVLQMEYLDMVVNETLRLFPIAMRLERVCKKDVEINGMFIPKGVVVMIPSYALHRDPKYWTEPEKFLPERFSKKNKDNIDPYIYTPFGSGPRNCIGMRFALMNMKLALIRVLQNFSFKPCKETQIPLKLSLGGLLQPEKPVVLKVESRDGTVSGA
Sequence of Cytochrome P450 2C19 (Homo sapiens) (P33261 whole entry, looked up): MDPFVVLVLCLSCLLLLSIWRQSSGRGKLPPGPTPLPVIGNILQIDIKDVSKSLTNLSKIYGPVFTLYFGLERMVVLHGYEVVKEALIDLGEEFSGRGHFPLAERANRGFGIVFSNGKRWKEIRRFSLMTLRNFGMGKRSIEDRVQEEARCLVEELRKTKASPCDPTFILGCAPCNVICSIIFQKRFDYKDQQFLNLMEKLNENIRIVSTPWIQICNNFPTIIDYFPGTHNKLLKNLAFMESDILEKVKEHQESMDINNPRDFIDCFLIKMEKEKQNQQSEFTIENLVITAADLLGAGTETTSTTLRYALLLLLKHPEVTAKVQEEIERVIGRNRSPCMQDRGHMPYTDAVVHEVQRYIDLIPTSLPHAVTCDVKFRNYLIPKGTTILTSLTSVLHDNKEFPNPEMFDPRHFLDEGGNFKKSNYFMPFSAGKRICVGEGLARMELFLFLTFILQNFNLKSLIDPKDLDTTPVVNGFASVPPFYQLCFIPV
Sequence of Apoptosis regulator Bcl-2 (Homo sapiens) (P10415 whole entry, looked up): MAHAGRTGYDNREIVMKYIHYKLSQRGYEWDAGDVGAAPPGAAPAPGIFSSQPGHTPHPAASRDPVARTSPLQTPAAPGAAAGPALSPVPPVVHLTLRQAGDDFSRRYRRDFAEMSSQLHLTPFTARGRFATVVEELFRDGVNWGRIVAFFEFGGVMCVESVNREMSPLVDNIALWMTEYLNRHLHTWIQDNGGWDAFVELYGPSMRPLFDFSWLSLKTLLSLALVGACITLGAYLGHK
Sequence of Caspase-3 (Homo sapiens) (P42574 whole entry, looked up): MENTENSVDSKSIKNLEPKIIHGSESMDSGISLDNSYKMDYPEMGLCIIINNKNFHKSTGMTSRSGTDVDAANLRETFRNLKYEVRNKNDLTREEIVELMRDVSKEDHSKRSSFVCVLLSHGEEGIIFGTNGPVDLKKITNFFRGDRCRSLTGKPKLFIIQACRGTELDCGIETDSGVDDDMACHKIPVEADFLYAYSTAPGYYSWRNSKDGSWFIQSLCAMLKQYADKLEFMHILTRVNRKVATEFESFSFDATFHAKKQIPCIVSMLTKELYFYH

Nc1ccc2ccccc2c1
inactive: [1] | [2] | [3] | [4] | [5] | [6] | [7] | [9] | [12] | [13] | [15] | [16] | [17] | [18]
active: [8] 33.1 µM | [10] 13 µM | [11] 26.7 µM | [14] 33.8 µM

CC(C)(C)c1ccc(O)cc1
inactive: [1] | [2] | [3] | [4] | [5] | [6] | [9] | [17] | [19] | [18]

Nc1ccc(Cl)cc1
active: [8] 33.4 µM
inactive: [1] | [2] | [3] | [4] | [5] | [6] | [7] | [9] | [10] | [11] | [12] | [13] | [14] | [15] | [16] | [17] | [18]

CCOS(=O)(=O)OCC
inactive: [1] | [2] | [3] | [4] | [5] | [6] | [7] | [8] | [9] | [10] | [11] | [12] | [13] | [14] | [15] | [16] | [17] | [18]

OCC1CO1 (centres undefined)
inactive: [1] | [2] | [3] | [4] | [5] | [6] | [7] | [8] | [9] | [10] | [11] | [12] | [13] | [14] | [15] | [16] | [17] | [18]

CC(Cl)(Cl)C(=O)O
inactive: [1] | [2] | [3] | [4] | [5] | [6] | [8] | [9] | [10] | [11] | [12] | [13] | [14] | [15] | [16] | [17] | [18]

From PubChem BioAssay (EPA / NIEHS)
